# Data taken from paper PMC7862700, “An all-to-all approach to the identification of sequence-specific readers for epigenetic DNA modifications on cytosine”.
# Columns and labels:
# Experiment in all cases: DAPPL (digital affinity profiling via proximity ligation, sequencing); 10 mM Tris-HCl pH 7.5, 50 mM NaCl, 1 mM DTT, 4% glycerol, room temperature, 30 min; GST-TFs on glutathione beads, 16-mer random dsDNA library, 0.1% formaldehyde crosslink after washing; high values mean tight binding
# Conditions in all cases: protein: recombinant; tags: N-terminal GST; dsDNA, one strand shown
# ELK1 = molecular target: T1, ELK1 (Homo sapiens, UniProt P19419 1-428)
# T1 sequence: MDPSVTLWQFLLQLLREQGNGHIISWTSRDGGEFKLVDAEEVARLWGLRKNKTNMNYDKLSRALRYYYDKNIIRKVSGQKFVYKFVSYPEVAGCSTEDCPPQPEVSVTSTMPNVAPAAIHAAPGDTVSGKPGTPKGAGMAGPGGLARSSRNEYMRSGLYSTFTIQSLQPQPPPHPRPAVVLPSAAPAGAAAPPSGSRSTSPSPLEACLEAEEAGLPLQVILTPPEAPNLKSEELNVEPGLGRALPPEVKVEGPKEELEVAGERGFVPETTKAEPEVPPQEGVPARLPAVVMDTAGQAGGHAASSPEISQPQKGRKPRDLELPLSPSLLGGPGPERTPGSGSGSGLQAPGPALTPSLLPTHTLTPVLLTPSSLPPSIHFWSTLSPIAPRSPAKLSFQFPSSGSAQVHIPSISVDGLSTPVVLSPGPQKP
# Summary of the method: (§1)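 Binding signal is each hexamer's read frequency for a factor divided by its frequency in the tag-only sample. The factors were GST-fused human transcription factors from yeast, captured on glutathione beads, DNA-barcoded and pooled with that sample. Pools were incubated with 200 nmole of a random double-stranded 16-mer DNA library in Tris/NaCl/DTT/glycerol buffer at room temperature for 30 min, then washed, crosslinked with 0.1% formaldehyde, proximity-ligated with BsaI/T4 ligase (1 h, 37 °C), PCR-amplified and sequenced on an Illumina NextSeq500.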
# GABPA = molecular target: T2, GABPA (Homo sapiens, UniProt Q06546 1-454)
# T2 sequence: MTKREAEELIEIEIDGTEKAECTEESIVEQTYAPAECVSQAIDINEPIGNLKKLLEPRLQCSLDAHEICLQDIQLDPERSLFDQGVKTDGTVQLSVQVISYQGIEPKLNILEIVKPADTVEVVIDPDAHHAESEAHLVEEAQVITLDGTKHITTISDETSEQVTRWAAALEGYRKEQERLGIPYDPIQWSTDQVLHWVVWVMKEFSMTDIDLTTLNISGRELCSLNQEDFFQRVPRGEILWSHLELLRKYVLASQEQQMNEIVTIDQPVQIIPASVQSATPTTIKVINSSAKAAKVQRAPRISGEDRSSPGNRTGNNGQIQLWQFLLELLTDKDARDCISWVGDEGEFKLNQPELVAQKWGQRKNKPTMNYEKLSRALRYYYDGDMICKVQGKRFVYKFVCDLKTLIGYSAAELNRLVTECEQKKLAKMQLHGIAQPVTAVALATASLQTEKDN
# Summary of the method: as §1
# ELF1 = ELF1 (Homo sapiens, UniProt P32519 1-619)
# ELF1, sequence (P32519 whole entry): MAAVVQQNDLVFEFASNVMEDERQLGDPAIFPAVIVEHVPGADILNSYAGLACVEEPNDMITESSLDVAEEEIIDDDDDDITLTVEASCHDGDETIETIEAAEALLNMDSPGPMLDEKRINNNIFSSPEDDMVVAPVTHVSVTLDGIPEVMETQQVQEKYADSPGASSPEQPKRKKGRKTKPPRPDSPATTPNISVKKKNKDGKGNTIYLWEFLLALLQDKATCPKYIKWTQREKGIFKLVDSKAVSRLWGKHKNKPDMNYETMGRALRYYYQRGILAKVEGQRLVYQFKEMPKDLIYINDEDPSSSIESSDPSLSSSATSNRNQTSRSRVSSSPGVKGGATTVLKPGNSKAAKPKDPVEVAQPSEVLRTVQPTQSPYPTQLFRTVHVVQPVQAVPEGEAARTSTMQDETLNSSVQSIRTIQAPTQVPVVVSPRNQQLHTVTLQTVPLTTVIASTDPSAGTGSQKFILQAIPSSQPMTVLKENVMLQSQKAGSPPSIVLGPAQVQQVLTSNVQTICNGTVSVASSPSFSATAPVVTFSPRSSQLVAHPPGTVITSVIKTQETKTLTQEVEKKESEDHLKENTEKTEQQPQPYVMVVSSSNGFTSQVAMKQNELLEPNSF
# Summary of the method: as §1
# EHF = molecular target: T3, EHF (Homo sapiens, UniProt Q9NZC4 1-300)
# T3 sequence: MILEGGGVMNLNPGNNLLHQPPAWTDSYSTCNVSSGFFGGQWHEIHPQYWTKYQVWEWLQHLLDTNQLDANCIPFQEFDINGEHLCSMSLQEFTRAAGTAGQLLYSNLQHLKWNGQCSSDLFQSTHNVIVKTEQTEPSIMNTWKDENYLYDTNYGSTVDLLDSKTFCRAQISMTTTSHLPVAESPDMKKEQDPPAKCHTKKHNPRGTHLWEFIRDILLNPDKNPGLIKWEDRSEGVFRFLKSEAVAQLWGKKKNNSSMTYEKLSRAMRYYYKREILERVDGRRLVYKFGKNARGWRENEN
# Summary of the method: as §1
# SPIB = SPIB (Homo sapiens, UniProt Q01892 1-262)
# SPIB, sequence (Q01892 whole entry): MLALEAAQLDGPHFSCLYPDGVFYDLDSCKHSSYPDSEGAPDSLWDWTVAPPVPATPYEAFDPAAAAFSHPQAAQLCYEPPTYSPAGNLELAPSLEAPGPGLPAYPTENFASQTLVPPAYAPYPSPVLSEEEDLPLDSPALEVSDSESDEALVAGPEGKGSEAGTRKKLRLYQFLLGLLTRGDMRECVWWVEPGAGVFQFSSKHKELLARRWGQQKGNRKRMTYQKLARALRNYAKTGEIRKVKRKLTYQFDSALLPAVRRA
# Summary of the method: as §1
# ETV5 = ETV5 (Homo sapiens, UniProt P41161 1-510)
# ETV5, sequence (P41161 whole entry): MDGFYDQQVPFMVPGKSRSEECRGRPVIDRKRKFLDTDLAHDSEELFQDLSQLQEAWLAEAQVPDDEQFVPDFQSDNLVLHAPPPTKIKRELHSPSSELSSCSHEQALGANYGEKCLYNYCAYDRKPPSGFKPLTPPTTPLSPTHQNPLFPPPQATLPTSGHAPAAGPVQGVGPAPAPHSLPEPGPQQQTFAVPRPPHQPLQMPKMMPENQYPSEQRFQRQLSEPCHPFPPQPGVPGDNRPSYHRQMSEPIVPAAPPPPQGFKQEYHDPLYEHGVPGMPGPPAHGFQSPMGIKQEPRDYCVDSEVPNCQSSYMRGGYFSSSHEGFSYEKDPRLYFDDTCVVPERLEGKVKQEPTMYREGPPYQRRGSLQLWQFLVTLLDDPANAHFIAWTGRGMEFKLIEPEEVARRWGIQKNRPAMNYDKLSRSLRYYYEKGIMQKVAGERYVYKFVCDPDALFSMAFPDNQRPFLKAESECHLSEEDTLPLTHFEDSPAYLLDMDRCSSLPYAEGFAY
# Summary of the method: as §1
# ELF4 = ELF4 (Homo sapiens, UniProt Q99607 1-663)
# ELF4, sequence (Q99607 whole entry): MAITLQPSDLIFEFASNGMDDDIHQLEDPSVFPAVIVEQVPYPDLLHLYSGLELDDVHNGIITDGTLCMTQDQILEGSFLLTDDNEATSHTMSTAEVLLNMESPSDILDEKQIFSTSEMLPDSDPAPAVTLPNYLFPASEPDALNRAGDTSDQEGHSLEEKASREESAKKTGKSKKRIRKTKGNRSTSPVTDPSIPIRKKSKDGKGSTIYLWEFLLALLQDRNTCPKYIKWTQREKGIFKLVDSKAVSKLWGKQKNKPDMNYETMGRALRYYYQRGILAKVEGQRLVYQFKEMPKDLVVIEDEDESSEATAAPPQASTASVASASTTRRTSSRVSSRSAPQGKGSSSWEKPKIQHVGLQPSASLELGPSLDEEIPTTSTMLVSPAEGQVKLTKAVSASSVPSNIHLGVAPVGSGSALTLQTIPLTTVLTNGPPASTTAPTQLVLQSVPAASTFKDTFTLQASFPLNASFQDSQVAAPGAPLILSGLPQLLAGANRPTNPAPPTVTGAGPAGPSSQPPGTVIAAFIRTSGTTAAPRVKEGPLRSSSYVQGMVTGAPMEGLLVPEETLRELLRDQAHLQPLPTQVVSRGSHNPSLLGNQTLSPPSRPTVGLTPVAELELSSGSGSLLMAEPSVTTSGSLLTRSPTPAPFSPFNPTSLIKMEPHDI
# Summary of the method: as §1
# ELK4 = molecular target: T4, ELK4 (Homo sapiens, UniProt P28324-2 1-405)
# T4 sequence: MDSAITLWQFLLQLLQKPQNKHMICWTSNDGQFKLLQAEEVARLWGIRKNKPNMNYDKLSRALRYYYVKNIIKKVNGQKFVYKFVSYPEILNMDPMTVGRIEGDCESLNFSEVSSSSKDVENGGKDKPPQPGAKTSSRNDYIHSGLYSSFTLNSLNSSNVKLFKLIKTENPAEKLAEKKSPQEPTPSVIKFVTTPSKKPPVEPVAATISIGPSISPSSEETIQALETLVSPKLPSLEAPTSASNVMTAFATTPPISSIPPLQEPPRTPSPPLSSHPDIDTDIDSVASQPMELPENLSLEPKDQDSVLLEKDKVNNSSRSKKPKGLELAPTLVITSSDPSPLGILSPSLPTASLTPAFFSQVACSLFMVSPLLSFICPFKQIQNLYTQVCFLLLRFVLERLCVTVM
# Summary of the method: as §1
# ELF3 = molecular target: T5, ELF3 (Homo sapiens, UniProt P78545 1-371)
# T5 sequence: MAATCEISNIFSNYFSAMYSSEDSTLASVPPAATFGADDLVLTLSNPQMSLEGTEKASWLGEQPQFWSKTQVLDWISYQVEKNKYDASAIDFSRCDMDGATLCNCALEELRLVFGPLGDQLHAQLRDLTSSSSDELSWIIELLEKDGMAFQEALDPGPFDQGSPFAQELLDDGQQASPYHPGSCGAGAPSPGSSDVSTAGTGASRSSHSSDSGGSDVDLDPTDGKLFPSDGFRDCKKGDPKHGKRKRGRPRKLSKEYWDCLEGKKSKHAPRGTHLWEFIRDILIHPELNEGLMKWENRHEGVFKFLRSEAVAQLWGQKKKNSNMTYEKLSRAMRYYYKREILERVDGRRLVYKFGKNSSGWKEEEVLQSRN
# Summary of the method: as §1
# ETV1 = ETV1 (Homo sapiens, UniProt P50549 1-477)
# ETV1, sequence (P50549 whole entry): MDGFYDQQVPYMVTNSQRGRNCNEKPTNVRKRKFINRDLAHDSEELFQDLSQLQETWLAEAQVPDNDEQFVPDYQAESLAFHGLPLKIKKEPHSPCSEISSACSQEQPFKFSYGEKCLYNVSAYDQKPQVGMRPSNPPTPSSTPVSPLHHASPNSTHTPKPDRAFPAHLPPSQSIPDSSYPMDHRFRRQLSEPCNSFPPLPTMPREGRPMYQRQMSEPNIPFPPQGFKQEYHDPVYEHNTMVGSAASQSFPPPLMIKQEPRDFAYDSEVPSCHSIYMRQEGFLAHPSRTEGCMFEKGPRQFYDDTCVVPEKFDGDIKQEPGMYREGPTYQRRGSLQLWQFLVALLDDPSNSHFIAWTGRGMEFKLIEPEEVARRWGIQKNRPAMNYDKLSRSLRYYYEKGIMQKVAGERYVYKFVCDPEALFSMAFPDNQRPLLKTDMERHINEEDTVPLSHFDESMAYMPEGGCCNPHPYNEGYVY
# Summary of the method: as §1
# ERF = molecular target: T6, ERF (Homo sapiens, UniProt P50548 1-548)
# T6 sequence: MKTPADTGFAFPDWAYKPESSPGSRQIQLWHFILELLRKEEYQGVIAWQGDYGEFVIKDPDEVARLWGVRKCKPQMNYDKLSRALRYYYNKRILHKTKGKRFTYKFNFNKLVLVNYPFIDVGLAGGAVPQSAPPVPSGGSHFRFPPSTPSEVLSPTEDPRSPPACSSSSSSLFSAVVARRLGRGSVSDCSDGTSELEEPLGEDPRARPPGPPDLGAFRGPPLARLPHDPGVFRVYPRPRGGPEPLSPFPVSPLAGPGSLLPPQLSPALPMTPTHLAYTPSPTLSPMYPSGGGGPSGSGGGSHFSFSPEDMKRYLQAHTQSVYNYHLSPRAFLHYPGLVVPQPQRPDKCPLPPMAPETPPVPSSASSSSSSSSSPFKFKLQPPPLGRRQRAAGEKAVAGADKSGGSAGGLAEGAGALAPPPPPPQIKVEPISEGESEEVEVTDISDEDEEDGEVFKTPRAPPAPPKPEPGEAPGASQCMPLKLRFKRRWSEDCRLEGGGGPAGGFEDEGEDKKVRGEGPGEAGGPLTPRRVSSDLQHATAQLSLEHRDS
# Summary of the method: as §1
# ETV3L = molecular target: T7, ETV3L (Homo sapiens, UniProt Q6ZN32 1-361)
# T7 sequence: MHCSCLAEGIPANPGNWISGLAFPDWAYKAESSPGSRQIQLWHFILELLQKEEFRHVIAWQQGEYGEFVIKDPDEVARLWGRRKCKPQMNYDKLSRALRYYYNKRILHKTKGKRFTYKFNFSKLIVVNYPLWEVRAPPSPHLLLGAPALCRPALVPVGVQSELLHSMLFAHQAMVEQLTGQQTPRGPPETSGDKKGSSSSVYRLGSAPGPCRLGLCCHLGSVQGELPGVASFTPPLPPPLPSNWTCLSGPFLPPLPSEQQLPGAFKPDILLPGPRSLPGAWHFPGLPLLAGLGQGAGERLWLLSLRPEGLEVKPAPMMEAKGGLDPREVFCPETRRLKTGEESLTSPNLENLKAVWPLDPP
# Summary of the method: as §1
# ETS2 = molecular target: T8, ETS2 (Homo sapiens, UniProt P15036 1-469)
# T8 sequence: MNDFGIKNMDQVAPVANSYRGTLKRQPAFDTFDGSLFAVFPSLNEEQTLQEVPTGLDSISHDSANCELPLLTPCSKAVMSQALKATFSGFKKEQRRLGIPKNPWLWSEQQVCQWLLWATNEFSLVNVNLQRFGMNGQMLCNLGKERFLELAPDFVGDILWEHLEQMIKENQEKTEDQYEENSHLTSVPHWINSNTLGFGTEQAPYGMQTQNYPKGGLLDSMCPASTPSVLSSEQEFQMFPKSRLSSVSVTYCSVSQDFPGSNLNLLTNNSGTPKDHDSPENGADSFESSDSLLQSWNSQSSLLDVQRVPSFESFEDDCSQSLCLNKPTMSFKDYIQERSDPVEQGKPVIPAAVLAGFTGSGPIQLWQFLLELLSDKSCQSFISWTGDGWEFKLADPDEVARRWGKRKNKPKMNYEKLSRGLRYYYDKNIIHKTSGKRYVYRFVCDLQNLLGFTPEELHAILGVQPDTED
# Summary of the method: as §1
# SPDEF = molecular target: T9, SPDEF (Homo sapiens, UniProt O95238 1-335)
# T9 sequence: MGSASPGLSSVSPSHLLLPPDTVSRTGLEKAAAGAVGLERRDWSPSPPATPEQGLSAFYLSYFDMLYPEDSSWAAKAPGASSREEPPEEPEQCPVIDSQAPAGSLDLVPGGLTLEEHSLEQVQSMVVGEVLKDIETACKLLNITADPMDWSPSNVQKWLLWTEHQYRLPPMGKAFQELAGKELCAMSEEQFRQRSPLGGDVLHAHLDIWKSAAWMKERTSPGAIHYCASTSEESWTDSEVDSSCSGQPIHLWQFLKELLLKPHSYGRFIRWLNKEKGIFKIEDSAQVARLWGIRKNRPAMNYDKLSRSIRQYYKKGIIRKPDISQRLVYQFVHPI
# Summary of the method: as §1
# ETV3 = molecular target: T10, ETV3 (Homo sapiens, UniProt P41162-2 1-143)
# T10 sequence: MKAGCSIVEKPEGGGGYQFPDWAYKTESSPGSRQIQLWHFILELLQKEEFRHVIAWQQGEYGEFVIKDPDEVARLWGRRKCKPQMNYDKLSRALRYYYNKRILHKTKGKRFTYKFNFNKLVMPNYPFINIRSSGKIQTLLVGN
# Summary of the method: as §1
sequence,measurement,setting,value
TGCAAG,binding signal,ELK1,"1.11 fold enrichment (6-mer frequency, TF over GST control)"
same,binding signal,GABPA,"1.07 fold enrichment (6-mer frequency, TF over GST control)"
same,binding signal,ELF1,"1.01 fold enrichment (6-mer frequency, TF over GST control)"
same,binding signal,EHF,"1.02 fold enrichment (6-mer frequency, TF over GST control)"
same,binding signal,SPIB,"1.04 fold enrichment (6-mer frequency, TF over GST control)"
same,binding signal,ETV5,"1.07 fold enrichment (6-mer frequency, TF over GST control)"
same,binding signal,ELF4,"1.05 fold enrichment (6-mer frequency, TF over GST control)"
same,binding signal,ELK4,"1.07 fold enrichment (6-mer frequency, TF over GST control)"
same,binding signal,ELF3,"1.15 fold enrichment (6-mer frequency, TF over GST control)"
same,binding signal,ETV1,"1.03 fold enrichment (6-mer frequency, TF over GST control)"
same,binding signal,ERF,"1.01 fold enrichment (6-mer frequency, TF over GST control)"
same,binding signal,ETV3L,"1.11 fold enrichment (6-mer frequency, TF over GST control)"
same,binding signal,ETS2,"1.12 fold enrichment (6-mer frequency, TF over GST control)"
same,binding signal,SPDEF,"1.11 fold enrichment (6-mer frequency, TF over GST control)"
same,binding signal,ETV3,"1.07 fold enrichment (6-mer frequency, TF over GST control)"
